According to PubChem BioAssay (NCI):
About 79,000 compounds went through this panel and 15% of them were active in at least one assay; those are over-represented in the sample as a whole. Calls of active or inactive are those of the source. No stated cut-off is given here; in the data, active means growth inhibition above about 70%; inactive means the rest.

Legend:
[1] = NCI Yeast Anticancer Drug Screen. Data for the rad50 strain (AID 155);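 further: 0% = growth of vehicle-only cultures of the same strain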; conditions: S. cerevisiae rad50 strain growth inhibition; at 50.0 µM; stronger effect = higher value
Outline: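 Readout: growth inhibition relative to vehicle-treated cultures. Compound exposure was carried out in a genetically defined yeast strain deficient in DNA damage repair.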

[2] = NCI Yeast Anticancer Drug Screen. Data for the mec2-1 strain (AID 157); conditions: S. cerevisiae mec2-1 strain, at 50.0 µM, stronger effect = higher value
Outline: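 Vehicle-treated cultures served as reference for growth inhibition of compound-exposed mec2-1 yeast.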

[3] = NCI Yeast Anticancer Drug Screen. Data for the sgs1 mgt1 strain (AID 161);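 further: 0% = growth of cultures given vehicle only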; conditions: S. cerevisiae sgs1 mgt1 strain, at 50.0 µM, stronger effect = higher value
Outline: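 Genetically altered yeast, compound exposure, growth inhibition relative to vehicle.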

[4] = NCI Yeast Anticancer Drug Screen. Data for the cln2 rad14 strain (AID 165);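 further: 0% = growth equal to vehicle treated cultures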; conditions: S. cerevisiae cln2 rad14 strain, at 50.0 µM, stronger effect = higher value
Outline: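 Each compound was tested on cln2 rad14 yeast. Inhibition of growth was calculated against vehicle-exposed controls.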

[5] = NCI Yeast Anticancer Drug Screen. Data for the bub3 strain (AID 167); conditions: S. cerevisiae bub3 mutant strain, at 50.0 µM, stronger effect = higher value
Outline: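 Readout: yeast growth inhibition, expressed relative to vehicle-only wells. The test organism is a mutant strain from a panel with lesions in DNA repair or checkpoint genes.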

[6] = NCI Yeast Anticancer Drug Screen. Data for the mlh1 rad18 strain (AID 175); conditions: S. cerevisiae mlh1 rad18 strain growth inhibition; at 50.0 µM; stronger effect = higher value
Outline: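 Vehicle-treated cultures served as the reference for growth inhibition in a yeast strain carrying DNA damage repair alterations exposed to each compound.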

Measured: growth inhibition

N#Cc1cnn(-c2ccccc2)c1N
inactive: [1] 25.5% | [2] -7.4% | [3] -0.3% | [4] -0.85% | [5] -4.3% | [6] -1.45%

NC(N)=NS(=O)(=O)c1ccc(NC(=O)c2cccn3c(=O)c4ccccc4nc23)cc1
inactive: [1] -6.9% | [2] -2.5% | [3] 30.3% | [4] 11.7% | [5] -9.4% | [6] -20.9%

CSc1ccc(OC(=O)NC2CCCCC2)cc1C
inactive: [1] 7.5% | [2] 22.4% | [3] 13.6% | [4] 6.25% | [5] 28.6% | [6] 14.8%

C(=C1\COC(c2ccccc2)=N1)/c1ccc2c(c1)OCO2
inactive: [1] -13.2% | [2] 14.8% | [3] 13.8% | [4] -19.6% | [5] -5% | [6] 26.9%

O=C(NNC1=NCCN1)c1ccco1
inactive: [1] -7.5% | [2] -21.1% | [3] -9.8% | [4] -32.4% | [5] -2.3% | [6] -2.25%

Cc1c(C(=O)CC(=O)C(=O)NC2C3CC4CC(C3)CC2C4)[n+](=O)c2ccccc2n1[O-] (stereo not drawn)
inactive: [1] -11.1% | [2] 0.8% | [3] -26.7% | [4] 16.3% | [5] -9.8% | [6] -20.4%

O=C(Cc1ccccc1)NN1C(=O)C(Cl)C1c1cc(Br)ccc1O (stereo not drawn)
inactive: [1] 21% | [2] 30.1% | [3] 29.6% | [4] -20.6% | [5] 25.2% | [6] 15.6%

CC1(C)C2CCC(=O)C1CC2 (stereo not drawn)
inactive: [1] 6.75% | [2] 14.2% | [3] -22.6% | [4] 12.7% | [5] -37.4% | [6] -43.5%

O=C1OC(=O)c2ccccc21
inactive: [1] 5.25% | [2] -15.2% | [3] -11.4% | [4] -24.8% | [5] -2.2% | [6] 0.05%

CCOC(=O)c1ccc(Nc2nc3ccc(C(F)(F)F)cc3nc2C(=O)OCC)cc1
inactive: [1] -24.6% | [2] 3% | [3] -11.9% | [4] -12.9% | [5] -6.2% | [6] -12.2%

O=C(Oc1ccc2ccccc2c1CN1CCOCC1)c1ccc([N+](=O)[O-])cc1
inactive: [1] 45.8% | [2] 29.9% | [3] 33.8% | [4] 30.1% | [5] 35.5% | [6] 52%

C(=NCCN=Cc1ccccc1)c1ccccc1
inactive: [1] -10.7% | [2] -6.9% | [3] -21.8% | [4] 3.25% | [5] -11.7% | [6] -8.9%

Cc1ccc(CN(CCO)Cc2ccccc2)cc1
inactive: [1] 1.75% | [2] 39% | [3] 28.1% | [4] 0.65% | [5] 43.1% | [6] 47.1%

CC/C=C/C(C)c1cc(C(=O)O)ccc1OC (stereo not drawn)
inactive: [1] 10.9% | [2] 4.3% | [3] 13.4% | [4] 6.55% | [5] -13.2% | [6] 18%

Nc1ccc2ccccc2c1S(=O)(=O)O
inactive: [1] 16.1% | [2] -6.4% | [3] 15% | [4] 4.65% | [5] -2.4% | [6] -27%

Cc1[nH]c2ccccc2c1C(c1cc(Cl)cc(Cl)c1O)c1c(C)[nH]c2ccccc12
inactive: [1] 29.8% | [2] 26.1% | [3] 25.8% | [4] -1.9% | [5] -5.05% | [6] 37.8%

CC(=O)OC1CC2CCCCC21 (stereo not drawn)
inactive: [1] 10.6% | [2] 7% | [3] -0.6% | [4] 37% | [5] 13.8% | [6] 2.3%

Nc1c2c(cc3c1C(=O)c1ccccc1C3=O)OCO2
inactive: [1] 47.8% | [2] 20% | [3] 29.4% | [4] 16.2% | [5] 22% | [6] 39%

CCCCOC(=O)C(C)O (stereo not drawn)
inactive: [1] 41.1% | [2] 16.3% | [3] 21.6% | [4] 19.3% | [5] 0.05% | [6] 24.9%

CC[N+](C)(CC)CCOC(=O)C(C1=CCCCC1)C1(O)CCCCC1 (stereo not drawn)
inactive: [1] 3.05% | [2] -15.8% | [3] -27.5% | [4] -48.9% | [5] 2.5% | [6] -16.6%

N#CC(CC(=O)c1ccccc1)c1ccccc1 (stereo not drawn)
inactive: [1] -10.3% | [2] 4.95% | [3] -18.9% | [4] -28.9% | [5] -14.3% | [6] -7.05%

COc1ccc(-c2cc3c(c4cc(OC)ccc24)C(=O)OC3=O)cc1
inactive: [1] -29.1% | [2] -5.1% | [3] 20.6% | [4] 1% | [5] 4.4% | [6] -15.1%

Cn1cc(S(=O)(=O)NC(=O)Nc2ccc(Cl)cc2)c2ccccc21
inactive: [1] -19.4% | [2] -9.85% | [3] -1.05% | [4] 29.7% | [5] -20.1% | [6] -13.9%

CCCCCCC(=O)C(=O)O
inactive: [1] 41.4% | [2] 37.8% | [3] 35.5% | [4] 3.65% | [5] 18.9% | [6] 59.5%

COc1ccc(/C=C/C2=CC(=O)CC(/C=C/c3ccc(OC)c(OC)c3)C2)cc1OC (stereo not drawn)
inactive: [1] 45% | [2] 46.5% | [3] 28.9% | [4] 49.6% | [5] 58.6% | [6] 43.9%

O=C(NCCCl)Oc1cccn(C(=O)NCCCl)c1=O
inactive: [1] 7.15% | [2] 9.7% | [3] -2.55% | [4] 9.1% | [5] 0.65% | [6] -0.8%

CC(C)(C)OC(=O)N(CCCN)CCCCN
inactive: [1] -7.65% | [2] -9.75% | [3] -40.5% | [4] -21.4% | [5] -32% | [6] -53.9%

C=CCNC(=S)/N=C\C(C(=O)OCC)=C(/O)C(=O)OCC
inactive: [1] -18.6% | [2] -18.4% | [3] -16.6% | [4] -21.7% | [5] -8.85% | [6] -29.8%

Cc1ccc2nc(C(O)C(O)C(O)CO)[nH]c2c1 (stereo not drawn)
inactive: [1] -11.3% | [2] -14.9% | [3] 10.7% | [4] -11.6% | [5] -25.7% | [6] -12.7%

O=C1CCCCC1CN1CCCC1 (stereo not drawn)
inactive: [1] -10.4% | [2] -12% | [3] -33.6% | [4] 21.4% | [5] -42.5% | [6] -22.6%

N#CC(Cc1ccccc1)C(=O)O (stereo not drawn)
inactive: [1] 2.05% | [2] 0.5% | [3] -5.35% | [4] 2% | [5] 1.4% | [6] 0.8%

O=COC(Cc1ccccc1)c1ccc2c(c1)OCO2 (stereo not drawn)
inactive: [1] 32.2% | [2] -5.2% | [3] 1.6% | [4] -7.2% | [5] 30.6% | [6] -3.05%

CCN(CC)/[N+]([O-])=N/OC
inactive: [1] -13.6% | [2] -0.3% | [3] 10.9% | [4] 13.4% | [5] 10.3% | [6] 1.35%

CCOC(=O)C(NC(=O)CC)(C(F)(F)F)P(=O)(OCC)OCC (stereo not drawn)
inactive: [1] -22.5% | [2] -12.3% | [3] -35.7% | [4] -11.8% | [5] 14.1% | [6] -9.35%

CS(=O)(=O)c1nc2ncnc(N)c2[nH]1
inactive: [1] -6.2% | [2] -18.1% | [3] -6.3% | [4] -22.4% | [5] -27.1% | [6] -4.75%

c1ccc2c(c1)cc1ccc3cc4ccccc4c4nnc2c1c34
inactive: [1] -23.1% | [2] -7.3% | [3] -10.2% | [4] -16.8% | [5] -11.9% | [6] -14.6%

COC(=O)[C@]12CCC(C)(C)C[C@H]1C1=CC[C@@H]3[C@@]4(C)CC[C@H](OC5OC(CO)C(O)C(O)C5OC5OC(CO)C(O)C(O)C5O)C(C)(C)[C@@H]4CC[C@@]3(C)[C@]1(C)CC2 (stereo partly drawn)
active: [1] 89% | [2] 90.8% | [3] 91.4% | [4] 90% | [5] 90.9% | [6] 89.5%

c1ccc(-c2cc3nncc(-c4ccccc4)n3n2)cc1
inactive: [1] -14.9% | [2] -9.95% | [3] -7.65% | [4] 13.9% | [5] 13.3% | [6] 3.55%
